“And” between values parts separate entries of the source, which are not always exact repeats. Equal entries are not always repeated. Among all 5,500 compounds or so, about 2,000 (36%) were called active. Inconclusive results (about 18%) are left out. Cut-off read from the data, not from the text of the source: active = normalized growth mostly below about 0.91 (no sharp cut-off); inconclusive = no clear call, values can overlap the other calls; inactive = mostly above about 0.92. This is one part of the list.
Assay: chemical genetic growth profiling, strain panel (AID 1159580);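 note: tested at 20 µM; growth read once vehicle control cultures reached saturation at 30 °C; 1 = growth at the plate median or of vehicle wells; lower values mean less growth of the strain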
Conditions: S. cerevisiae deletion strains, growth OD

Measured: normalized growth

CC[C@@]1(O)C[C@H](O)c2c(cc3c(c2O)C(=O)c2c(O)ccc(O)c2C3=O)[C@H]1C(=O)OC
inactive: locus YAL026C, strain drs2, stronger effect = lower value 0.936 | locus YBR021W, strain FUR4, stronger effect = lower value 1.06 | locus YBR023C, strain chs3, stronger effect = lower value 0.924 | locus YBR171W, strain sec66, stronger effect = lower value 1.02 | locus YBR229C, strain ROT2, stronger effect = lower value 0.931 | locus YBR279W, strain paf1, stronger effect = lower value 0.964 | locus YCL069W, strain vba3, stronger effect = lower value 0.993 | locus YCR088W, strain abp1, stronger effect = lower value 0.963 | locus YDL005C, strain med2, stronger effect = lower value 1.01 | locus YDL040C, strain nat1, stronger effect = lower value 0.967 | locus YDR001C, strain nth1, stronger effect = lower value 1 | locus YDR159W, strain sac3, stronger effect = lower value 0.873 | locus YDR297W, strain sur2, stronger effect = lower value 0.94 | locus YDR334W, strain swr1, stronger effect = lower value 1.01 | locus YDR335W, strain msn5, stronger effect = lower value 0.961 | locus YDR392W, strain spt3, stronger effect = lower value 0.799 | locus YEL003W, strain gim4, stronger effect = lower value 0.958 | locus YEL037C, strain rad23, stronger effect = lower value 0.997 | locus YEL061C, strain CIN8 (second series), stronger effect = lower value 1.01 | locus YER110C, stronger effect = lower value 0.98 | locus YER111C, strain swi4, stronger effect = lower value 1.03 | locus YER155C, strain BEM2 (second series), stronger effect = lower value 1.06 | locus YGL078C, strain dbp3, stronger effect = lower value 0.935 | locus YGL167C, strain pmr1, stronger effect = lower value 0.976 | locus YGL173C, strain kem1, stronger effect = lower value 0.906 | locus YGL227W, strain vid30, stronger effect = lower value 1.01 | locus YGL240W, strain doc1, stronger effect = lower value 0.894 | locus YGR252W, strain gcn5, stronger effect = lower value 0.832 | locus YHR013C, strain ard1, stronger effect = lower value 1 | locus YHR030C, strain SLT2, stronger effect = lower value 0.97 | locus YHR079C, strain IRE1, stronger effect = lower value 0.984 | locus YHR142W, strain chs7, stronger effect = lower value 0.883 | locus YJL129C, strain trk1, stronger effect = lower value 0.989 | locus YJL154C, strain vps35, stronger effect = lower value 0.996 | locus YJL168C, strain set2, stronger effect = lower value 0.942 | locus YJR066W, strain TOR1, stronger effect = lower value 0.941 | locus YKR026C, strain gcn3, stronger effect = lower value 0.994 | locus YKR091W, strain srl3, stronger effect = lower value 1 | locus YLL001W, strain dnm1, stronger effect = lower value 0.953 | locus YLL026W, stronger effect = lower value 0.956 | locus YLL041C, strain sdh2, stronger effect = lower value 0.982 | locus YLR102C, strain apc9, stronger effect = lower value 0.984 | locus YLR113W, strain HOG1, stronger effect = lower value 0.971 | locus YLR342W, strain FKS1 (second series), stronger effect = lower value 0.857 | locus YLR342W, strain FKS1, stronger effect = lower value 0.958 | locus YLR357W, strain rsc2, stronger effect = lower value 1.01 | locus YLR370C, strain arc18, stronger effect = lower value 0.96 | locus YLR371W, strain rom2, stronger effect = lower value 0.991 | locus YLR384C, strain iki3, stronger effect = lower value 1.02 | locus YML120C, strain ndi1, stronger effect = lower value 0.962 | locus YMR125W, strain sto1, stronger effect = lower value 1.08 | locus YMR129W, stronger effect = lower value 0.997 | locus YMR205C, strain PFK2, stronger effect = lower value 0.983 | locus YMR231W, strain pep5, stronger effect = lower value 1.01 | locus YMR307W, strain GAS1, stronger effect = lower value 0.641 | locus YNL071W, strain lat1, stronger effect = lower value 0.932 | locus YNL183C, strain NPR1, stronger effect = lower value 0.929 | locus YNL322C, strain KRE1 (second series), stronger effect = lower value 0.919 | locus YNR049C, strain mso1, stronger effect = lower value 0.976 | locus YOL012C, strain htz1 0.287 | locus YOR001W, strain rrp6, stronger effect = lower value 0.943 | locus YOR080W, strain dia2, stronger effect = lower value 0.941 | locus YOR231W, strain MKK1, stronger effect = lower value 0.981 | locus YOR265W, strain rbl2, stronger effect = lower value 0.938 | locus YOR290C, strain snf2, stronger effect = lower value 0.911 | locus YOR316C, strain cot1, stronger effect = lower value 1 | locus YPL078C, strain atp4, stronger effect = lower value 0.961 | locus YPL240C, strain hsp82, stronger effect = lower value 0.979 | locus YPL256C, strain CLN2, stronger effect = lower value 0.995 | locus YPR119W, strain clb2, stronger effect = lower value 0.952
active: locus YAL013W, strain DEP1, stronger effect = lower value 0.495 | locus YAL021C, strain ccr4, stronger effect = lower value 0.768 | locus YAL030W, strain snc1, stronger effect = lower value 0.908 | locus YBL061C, strain skt5, stronger effect = lower value 0.89 | locus YBR009C, strain hhf1, stronger effect = lower value 0.805 | locus YBR231C, strain swc5, stronger effect = lower value 0.751 | locus YCL011C, strain gbp2, stronger effect = lower value 0.874 | locus YCL016C, strain dcc1, stronger effect = lower value 0.607 | locus YCL029C, strain bik1, stronger effect = lower value 0.873 | locus YDL035C, strain GPR1, stronger effect = lower value 0.779 | locus YDL074C, strain BRE1, stronger effect = lower value 0.588 | locus YDL101C, strain DUN1, stronger effect = lower value 0.659 | locus YDL134C, strain PPH21, stronger effect = lower value 0.622 | locus YDL185W, strain tfp1, stronger effect = lower value 0.774 | locus YDL192W, strain arf1, stronger effect = lower value 0.735 | locus YDR069C, strain doa4, stronger effect = lower value 0.896 | locus YDR101C, strain arx1, stronger effect = lower value 0.848 | locus YDR137W, strain rgp1, stronger effect = lower value 0.707 | locus YDR150W, strain NUM1, stronger effect = lower value 0.879 | locus YDR162C, strain NBP2, stronger effect = lower value 0.414 | locus YDR195W, strain ref2 1.28 [resistant] | locus YDR318W, strain mcm21, stronger effect = lower value 0.861 | locus YDR388W, stronger effect = lower value 0.811 | locus YDR502C, strain sam2, stronger effect = lower value 0.7 | locus YEL061C, strain CIN8, stronger effect = lower value 0.7 | locus YER015W, strain faa2, stronger effect = lower value 0.894 | locus YER016W, strain bim1, stronger effect = lower value 0.909 | locus YER155C, strain BEM2, stronger effect = lower value 0.638 | locus YER167W, strain BCK2, stronger effect = lower value 0.713 | locus YFR010W, strain ubp6, stronger effect = lower value 0.894 | locus YGL086W, strain mad1, stronger effect = lower value 0.718 | locus YGL248W, strain PDE1, stronger effect = lower value 0.682 | locus YGL253W, strain hxk2, stronger effect = lower value 0.825 | locus YGR135W, strain pre9, stronger effect = lower value 0.818 | locus YHR027C, strain rpn1, stronger effect = lower value 0.713 | locus YHR079C, strain IRE1 (second series), stronger effect = lower value 0.856 | locus YHR094C, strain hxt1, stronger effect = lower value 0.88 | locus YHR129C, strain ARP1, stronger effect = lower value 0.638 | locus YHR200W, strain rpn10, stronger effect = lower value 0.771 | locus YIL066C, strain RNR3, stronger effect = lower value 0.421 | locus YIL073C, strain SPO22, stronger effect = lower value 0.593 | locus YIL125W, strain kgd1, stronger effect = lower value 0.861 | locus YIR030C, strain dcg1, stronger effect = lower value 0.908 | locus YJL092W, strain hpr5, stronger effect = lower value 0.734 | locus YJL095W, strain BCK1 (second series), stronger effect = lower value 0.912 | locus YJL115W, strain asf1, stronger effect = lower value 0.394 | locus YJL134W, strain LCB3, stronger effect = lower value 0.905 | locus YJL164C, strain tpk1, stronger effect = lower value 0.887 | locus YJL166W, strain qcr8, stronger effect = lower value 0.838 | locus YJL187C, strain SWE1 (second series), stronger effect = lower value 0.344 | locus YJR043C, strain POL32, stronger effect = lower value 0.696 | locus YKL009W, strain mrt4, stronger effect = lower value 1.54 [resistant] | locus YKL085W, strain MDH1 (second series), stronger effect = lower value 0.818 | locus YKL085W, strain MDH1, stronger effect = lower value 0.818 | locus YKL160W, strain elf1, stronger effect = lower value 0.9 | locus YKR001C, strain vps1, stronger effect = lower value 0.354 | locus YLR027C, strain aat2, stronger effect = lower value 0.869 | locus YLR039C, strain RIC1, stronger effect = lower value 0.395 | locus YLR058C, strain SHM2, stronger effect = lower value 0.643 | locus YLR221C, strain rsa3, stronger effect = lower value 0.901 | locus YLR258W, strain gsy2, stronger effect = lower value 0.9 | locus YLR262C, strain YPT6 (second series), stronger effect = lower value 0.795 | locus YLR268W, strain sec22, stronger effect = lower value 0.545 | locus YLR320W, strain mms22, stronger effect = lower value 0.216 | locus YLR418C, strain cdc73, stronger effect = lower value 0.56 | locus YML016C, strain PPZ1, stronger effect = lower value 0.815 | locus YML032C, strain rad52, stronger effect = lower value 0.175 | locus YML124C, strain tub3, stronger effect = lower value 0.808 | locus YMR058W, strain fet3, stronger effect = lower value 0.815 | locus YMR078C, strain ctf18, stronger effect = lower value 0.335 | locus YMR223W, strain ubp8, stronger effect = lower value 0.602 | locus YNL067W, strain RPL9B, stronger effect = lower value 0.691 | locus YNL209W, strain ssb2, stronger effect = lower value 0.895 | locus YNL233W, strain BNI4, stronger effect = lower value 0.511 | locus YNL248C, strain rpa49, stronger effect = lower value 0.706 | locus YNL250W, strain rad50, stronger effect = lower value 0.144 | locus YNL271C, strain bni1, stronger effect = lower value 0.885 | locus YNL298W, strain CLA4, stronger effect = lower value 0.891 | locus YNL307C, strain MCK1, stronger effect = lower value 0.785 | locus YNL322C, strain KRE1, stronger effect = lower value 0.751 | locus YNR052C, strain pop2, stronger effect = lower value 0.666 | locus YOL147C, strain pex11, stronger effect = lower value 0.802 | locus YOR061W, strain CKA2, stronger effect = lower value 0.793 | locus YOR069W, strain VPS5, stronger effect = lower value 0.577 | locus YOR070C, strain gyp1, stronger effect = lower value 0.877 | locus YOR083W, strain WHI5, stronger effect = lower value 0.806 | locus YOR106W, strain vam3, stronger effect = lower value 0.593 | locus YOR136W, strain idh2, stronger effect = lower value 0.877 | locus YOR144C, strain elg1, stronger effect = lower value 0.812 | locus YOR184W, strain ser1, stronger effect = lower value 0.426 | locus YOR270C, strain vph1, stronger effect = lower value 0.409 | locus YPL051W, strain arl3, stronger effect = lower value 0.685 | locus YPL055C, strain LGE1, stronger effect = lower value 0.146 | locus YPL106C, strain sse1, stronger effect = lower value 1.21 [resistant] | locus YPR141C, strain kar3, stronger effect = lower value 0.912 | locus YPR163C, strain tif3, stronger effect = lower value 0.72 | locus YPR167C, strain met16, stronger effect = lower value 0.597 | strain wtn01, stronger effect = lower value 0.703
0.21 (active) and 0.986 (inactive): locus YJL095W, strain BCK1, stronger effect = lower value

Reference: PubChem BioAssay AID1159580 (chemical genetic matrix, 2015)
